Experimental data published in article PMC12670160, “A drug-repurposing screen of FDA- and EMA-approved drugs identifies two NF-κB inhibitors active against eumycetoma” (Journal of Antimicrobial Chemotherapy, 2025).
Counter-ions that a name gives are not always drawn. The whole screen tested about 5,300 compounds, of which about 130 (2.5%) showed an effect of 50% or more. The full list was thinned out, with strong results kept by preference.

System: M. mycetomatis strain mm55
Conditions: primary screen, metabolic activity vs growth control; 96 h, 2 µM; inhibitor

Row | SMILES | % viability [%]
1 | O=C(OOC(=O)c1ccccc1)c1ccccc1 [ONC0003111, benzoyl peroxide] | 80.87
2 | N[C@@H](CN1C=CC(=O)C(=O)C1)C(=O)O [ONC0002117, lmimosine] | 76.12
3 | Cc1cn([C@H]2O[C@@H](CO)[C@H](O)[C@@H]2F)c(=O)[nH]c1=O [ONC0004549, clevudine levovir] | 61.35
4 | CN1CCN(C(=O)C2C(C(=O)O)[C@@H]3CC[C@H]2O3)CC1 (some centres unmarked) [ONC0001871, lb100] | 109.3
5 | O=C(Oc1cccc2cccnc12)c1ccccc1 [ONC0003987, benzoxiquine] | 75.23
6 | CC(C)c1cc(CNc2nc(Nc3cc(C4CC4)[nH]n3)cc(N3CCN(C)CC3)n2)on1 [ONC0000976, xl228] | 85.75
7 | CCCCn1c(-c2ccccc2)nc(-c2ccccc2)c1CN(Cc1ccc2c(c1)OCO2)Cc1ccc2c(c1)OCO2 [ONC0002511, ndt9513727] | 38.93
8 | COc1ccc(CCO[C@@H]2CCCC[C@H]2N2CC[C@@H](O)C2)cc1OC [ONC0001796, vernakalant hydrochloride] | 98.02
9 | CO[C@H](C(=O)[C@@H](O)[C@@H](C)O)[C@@H]1Cc2cc3cc(O[C@H]4C[C@@H](O[C@H]5C[C@@H](O)[C@H](O)[C@@H](C)O5)[C@@H](O)[C@@H](C)O4)c(C)c(O)c3c(O)c2C(=O)[C@H]1O[C@H]1C[C@@H](O[C@H]2C[C@@H](O[C@H]3C[C@](C)(O)[C@H](O)[C@@H](C)O3)[C@H](O)[C@@H](C)O2)[C@H](O)[C@@H](C)O1 [ONC0003516, plicamycin mithramycin] | 50.92
10 | CC1(C)Oc2ccc(C#N)cc2[C@H](N(Cc2ncc[nH]2)c2ccc(Cl)cc2)[C@H]1O [ONC0001872, bms191095] | 47.09
11 | O=C(NCCN1CCC2(CC1)C(=O)NCN2c1cccc(F)c1)c1ccc(F)c(F)c1 [ONC0004390, ml298] | 135.4
12 | COC(=O)[C@@]12OC[C@]34[C@H]([C@@H](O)[C@@H]1O)[C@@]1(C)CC(=O)C(O)=C(C)[C@@H]1C[C@H]3OC(=O)[C@H](OC(=O)/C=C(\C)C(C)C)[C@@H]24 [ONC0001105, bruceantin] | 72.53
13 | O=C(O)CCC(=O)O [ONC0003714, succinic acid] | 98.68
14 | CCCCCCCCc1ccc(CCC(N)(CO)CO)cc1 [ONC0005159, fingolimod fty720 hcl] | 130.1
15 | CC(=O)N(O)[C@@H]1c2cc(C#N)ccc2OC(C)(C)[C@H]1O [ONC0004430, y26763] | 123.9
16 | CNC(=O)ON(C(C)=O)C(=O)NC [ONC0003740, caracemide] | 136.5
17 | O=C(C[C@H]1NCCC[C@@H]1O)Cn1cnc2cc(Br)c(Cl)cc2c1=O (racemic) [ONC0004939, halofuginone] | 90.07
18 | CC(=O)OCC(=O)[C@@]1(O)[C@@H](C)CC2C3CCC4=CC(=O)C=C[C@]4(C)[C@@]3(F)[C@@H](O)C[C@@]21C (stereo partly drawn) [ONC0004050, betamethasone acetate] | 111.9
19 | NCC(=O)O [ONC0001985, glycine] | 104.5
20 | Nc1ncnc2c1c(-c1cccc(OCc3ccccc3)c1)cn2C1CC(CN2CCCC2)C1 (stereo in doubt) [ONC0000263, nvpadw742] | 57.9
21 | CC(C)(C)[C@@]1(O)CCN2C[C@@H]3c4ccccc4CCc4cccc(c43)[C@H]2C1 [ONC0002006, butaclamolhcl] | 90.12

Row | SMILES | % viability [%]
22 | Cc1cccc(OCC(O)CNC(C)(C)C)c1C (stereo not drawn) [ONC0002362, xibenolol] | 46.41
23 | NS(=O)(=O)NCCNc1nonc1C(=NO)Nc1ccc(F)c(Br)c1 [ONC0005250, epacadostat incb024360] | 130.3
24 | Nc1nc2nn[nH]c2c(=O)[nH]1 [ONC0002792, azaguanine8] | 265.7
25 | CN1CCN(C(=O)CN[C@@H]2C[C@H]2c2ccc(OCc3ccccc3)cc2)CC1 [ONC0000424, rn1] | 85.6
26 | CC(C)(C)NC[C@@H](O)COc1cccc2c1CCCC2=O [ONC0002849, levobunolol] | 116.9
27 | COc1ccc(C2Sc3ccccc3N(CCN(C)C)C(=O)C2OC(C)=O)cc1 (stereo not drawn) [ONC0005348, diltiazem hydrochloride] | 61.39
28 | COc1cc2c(NC3CCN(C)CC3)nc(N3CCCN(C)CC3)nc2cc1OCCCN(C)C [ONC0000276, unc0224] | 85.54
29 | NC[C@@H]1O[C@H](O[C@H]2[C@@H](O)[C@H](O[C@@H]3[C@@H](O)[C@H](N)C[C@H](N)[C@H]3O[C@H]3O[C@H](CO)[C@@H](O)[C@H](O)[C@H]3N)O[C@@H]2CO)[C@H](N)[C@@H](O)[C@@H]1O [ONC0005310, paromomycin] | 134.8
30 | COc1cc2nc(N3CCCN(C)CC3)nc(NC3CCN(Cc4ccccc4)CC3)c2cc1OC [ONC0004534, bix 01294] | 44.63
31 | [H]/N=C(\N/C(=N/[H])NCCCCCCNC(=N)NC(=N)Nc1ccc(Cl)cc1)Nc1ccc(Cl)cc1 [ONC0000326, chlorhexidine dihydrochloride] | 77.24
32 | OC[C@H]1O[C@@H](O[C@@H]2[C@H](O)[C@@H](O)[C@H](O[C@H]3[C@H](O)[C@@H](O)C(O)O[C@@H]3CO)O[C@@H]2CO)[C@H](O)[C@@H](O)[C@H]1O (stereo partly drawn) [ONC0004130, 4galactosyllactose] | 126.3
33 | CC(C)CCN1c2nc(Nc3cc(F)c(O)c(F)c3)ncc2N(C)C(=O)C1C (stereo not drawn) [ONC0004496, bid1870] | 46.32
34 | Cc1ccc2c(Br)cc(Br)c(OC(=O)c3ccccc3)c2n1 [Broxaldine] | 3.407
35 | CC(=O)Nc1c(I)c(C(=O)O)c(I)c(N(C)C(C)=O)c1I [ONC0002767, metrizoic acid] | 98.58
36 | Cc1oc2nc3c(c(NC(=O)CN4CCCC4=O)c2c1C)CCCC3 [ONC0001218, coluracetam] | 81.81
37 | Cc1ccc(NC2=CC(=O)c3sc(C)nc3C2=O)cc1 [ONC0003545, ryuvidine] | 94.75
38 | Cc1c[nH]c(-c2cnc(NCCNc3ccc(C#N)cn3)nc2-c2ccc(Cl)cc2Cl)n1 [ONC0004531, chir99021 ct99021 hcl] | 57.04
39 | O=C(O)COc1ccc(OCCNC[C@H](O)COc2ccccc2)cc1 [ONC0002275] | 78.74
40 | N#Cc1cnc2cnc(NCc3cccnc3)cc2c1Nc1ccc(F)c(Cl)c1 [ONC0001337, tcs7006] | 78.74
41 | Cc1c(C(=O)NCc2cccnc2)nn(-c2ccc(Cl)cc2Cl)c1-c1ccc(Cl)cc1 [ONC0001432, mj15] | 60.06
42 | COc1ccc(/C=C/CCCCOc2ccc(C(=O)c3cccc(C(=O)O)c3)cc2CCC(=O)O)cc1 [ONC0003815, ly223982] | 21.75

Row | SMILES | % viability [%]
43 | COCCNC(=O)COc1ccc(OCCNC[C@H](O)COc2ccccc2)cc1 [ONC0001450, zd7114] | 94.55
44 | C[N+](C)(C)[C@@H](Cc1c[nH]c(=S)[nH]1)C(=O)O [ONC0003509, lergothioneine] | 51.74
45 | COc1cccc(/C=N/C=N/c2cccc(OC)c2)c1 [ONC0002505, dmeob] | 75.27
46 | O=C(O)c1ccc(CN2CCC(CN[C@@H]3C[C@H]3c3ccccc3)CC2)cc1 [ONC0001137, gsk2879552] | 48.21
47 | CCCCOc1ccc(CC(=O)NO)cc1 [ONC0000683, bufexamac] | 91.55
48 | O=C(O)Cc1ccc(OCCNC[C@H](O)c2ccccc2)cc1 [ONC0001068, zd2079] | 36.58
49 | O=C(Nc1cc(C(F)(F)F)cc(C(F)(F)F)c1)c1cnc(Cl)nc1C(F)(F)F [ONC0001396, sp100030] | 126.3
50 | Cc1c(N)nc([C@H](CC(N)=O)NC[C@H](N)C(N)=O)nc1C(=O)N[C@H](C(=O)N[C@H](C)[C@@H](O)[C@H](C)C(=O)N[C@H](C(=O)NCCc1nc(-c2nc(C(=O)NCCC[S+](C)C)cs2)cs1)[C@@H](C)O)[C@@H](O[C@@H]1O[C@@H](CO)[C@@H](O)[C@H](O)[C@@H]1O[C@H]1O[C@H](CO)[C@@H](O)[C@H](OC(N)=O)[C@@H]1O)c1c[nH]cn1 [ONC0004316, bleomycin sulfate] | 4.137
51 | Cc1ccnc(NC(=O)C(C)c2cccc(C(=O)c3ccccc3)c2)c1 (centres unmarked) [ONC0003716, piketoprofen] | 97.11
52 | CCC(O)(CC(N)=O)c1ccccc1 (centres unmarked) [ONC0003599, 3hydroxy3phenylpentanamide] | 105.2
53 | CC(C)(C)NC[C@H](O)COc1cccc2c1CCCC2=O [ONC0002946, levobunolol] | 70.13
54 | C[C@H]1c2cccc(O)c2C(=O)C2C(=O)[C@]3(O)C(=O)C(C(N)=O)C(=O)[C@@H](N(C)C)[C@@H]3[C@@H](O)[C@@H]21 (some centres unmarked) [ONC0000682, doxycycline hydrochloride] | 94.49
55 | CCCC[C@H](NC(=O)[C@@H]1[C@@H]2[C@H](CN1C(=O)[C@@H](NC(=O)NC1(CS(=O)(=O)C(C)(C)C)CCCCC1)C(C)(C)C)C2(C)C)C(=O)C(=O)NC1CC1 [ONC0000734, narlaprevir] | 68.03
56 | CC(=O)N[C@H]1[C@H]([C@H](O)[C@H](O)CO)OC(C(=O)O)=C[C@@H]1N=C(N)N [ONC0004525, zanamivir relenza] | 62.68
57 | CCN(CC)CCNC(=O)COc1ccc(OC)cc1 [ONC0000676, mefexamide hydrochloride] | 93.51
58 | Nc1nc2nc[nH]c2c(=S)[nH]1 [ONC0003925, tioguanine] | 107.9
59 | CN(C)c1ccc(C(=C2C=CC(=[N+](C)C)C=C2)c2ccc(N(C)C)cc2)cc1 [ONC0000415, gentian violet] | 35.99
60 | CCCN1C[C@@H](NS(=O)(=O)N(CC)CC)C[C@@H]2Cc3c(O)cccc3C[C@H]21 [ONC0000942, quinagolide hydrochloride] | 65.37
61 | CCN(CC)C(=O)Nc1ccc(OCC(O)CNC(C)(C)C)c(C(C)=O)c1 (centres unmarked) [ONC0002160, celiprolol] | 87.56
62 | O=c1[nH]c(=O)n([C@H]2C[C@H](O)[C@@H](CO)O2)cc1F [ONC0002845, floxuridine] | 24.01
